Growth data for 13 compounds are collected here from PubChem BioAssay (NCI).

Test systems include NCI-H23 lung; NCI-H226 lung; NCI-H322M lung; HOP-62 NSCLC; NCI-H460 lung; HOP-92 NSCLC; NCI-H522 lung; A549/ATCC NSCLC; COLO 205 colon; 786-0 renal.
Assay in all cases: NCI-60 one-dose screen, 48 h (100 = growth as untreated, 0 = no growth, -100 = all killed)
Common to all, as to conditions: 10 µM unless noted

About 83,000 compounds went through this panel and 20% of them were active in at least one assay; those are over-represented in the sample as a whole.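 Results are percent growth after 48 hours of single-concentration exposure. 100 means growth as in untreated cells, lower positive values show inhibition; negative values down to -100 show cell death.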 A number with no mark means an inactive call. Active and inactive are the calls of the source. Rule for the calls: active = growth percent below 10; inactive = the rest.

Take `Cc1ccccc1N1C(c2ccccc2)=NNC12C=CC(=O)c1c(O)cccc12` (stereo not drawn): the growth in the test on NCI-H23 lung was 31.4%; in the test on NCI-H226 lung, 87.8%; in the test on NCI-H322M lung, 99.1%; in the test with HOP-62 NSCLC, 31.1%; with NCI-H460 lung it was 89.6%; with HOP-92 NSCLC, 137%. Moreover, the results for the growth in the test with NCI-H522 lung, in the test with A549/ATCC NSCLC and in the test on COLO 205 colon were 54.6%, 68.1% and 95.7%, respectively.

For the compound `CCn1c(CN2CCN(Cc3ccccc3)CC2)nc2cc(NC(=O)c3cccs3)ccc21`, the growth in the test on NCI-H23 lung was -39% (active); with NCI-H226 lung, -35.5% (active); in the test on NCI-H322M lung, -69% (active); in the test with HOP-62 NSCLC it was -81.6% (active); in the test on NCI-H460 lung, -69.9% (active); in the test with HOP-92 NSCLC, -72.3% (active). The growth with NCI-H522 lung was -64.4% (active); in the test with A549/ATCC NSCLC it was -72.9% (active); with 786-0 renal, -67.8% (active); with COLO 205 colon it was -91.3% (active).

On to `C=C1NC(=O)C(C(C)CC)NC(=O)C2CSCC(NC(=O)CCC(=O)O)C(=O)NC(Cc3ccccc3)C(=O)NC(C)C(=O)NC(CC(C)CC)C(=O)NC(C(=O)NC(Cc3ccccc3)C(=O)N3CCCC3C(=O)N2)C(C)OC(=O)C(CO)NC(=O)C(C(O)COC)N(C)C(=O)C(C(C)C)NC(=O)C(CC(C)CC)NC1=O` (stereo not drawn), for which the growth was 38.6% [6 µM] in the test with NCI-H23 lung; 56.8% [6 µM] in the test with NCI-H226 lung; 39.8% [6 µM] with NCI-H322M lung; 17.3% [6 µM] with HOP-62 NSCLC; -4.11% [6 µM] (active) in the test on NCI-H460 lung; 42% [6 µM] in the test with HOP-92 NSCLC. Moreover, the figures for the growth in the test with NCI-H522 lung, with A549/ATCC NSCLC and with COLO 205 colon were -19.3% [6 µM] (active), 10.9% [6 µM] and -44.7% [6 µM] (active), respectively.

On to `COc1ccc(-c2nc(-c3cc(OC)cc(OC)c3)[nH]c2-c2ccc(OC)cc2)cc1`, for which the growth in the test on NCI-H23 lung was 39.1%; in the test with NCI-H226 lung it was 48.7%; in the test on NCI-H322M lung it was 60.6%; in the test with HOP-62 NSCLC it was 91.8%; with NCI-H460 lung, 48%; in the test with HOP-92 NSCLC it was 23.7%. In addition, the growth with NCI-H522 lung is 20.9%; in the test with A549/ATCC NSCLC it was 46.7%; with 786-0 renal, 63.8%; with COLO 205 colon, 34.2%.

Turning to `CCc1ccc(Nc2ncnc3c2cnn3-c2cccc(Br)c2)cc1`, the growth with NCI-H23 lung was 96.1%; in the test with NCI-H226 lung it was 85.7%; in the test with NCI-H322M lung, 105%; in the test on HOP-62 NSCLC, 84%; with NCI-H460 lung, 102%; in the test on HOP-92 NSCLC, 91.8%. Further, the growth in the test on NCI-H522 lung was 89.1%; with A549/ATCC NSCLC, 97.2%; in the test with 786-0 renal, 106%; in the test on COLO 205 colon, 104%.

In the case of `COc1ccc(/C=C(/C(=O)N2CCN(c3ccccc3)CC2)c2cc(OC)c(OC)c(OC)c2)cc1N`, the growth in the test with NCI-H23 lung is 39.4%; with NCI-H226 lung, 40.5%; with NCI-H322M lung, 49.8%; in the test with HOP-62 NSCLC it was 30.4%; in the test with NCI-H460 lung, 6.98% (active); with HOP-92 NSCLC it was 92.2%. For the same compound, the growth with NCI-H522 lung was 3.2% (active); in the test on A549/ATCC NSCLC, 24%; in the test on 786-0 renal, 25.7%; in the test on COLO 205 colon, -21.2% (active).

For the compound `CC1(C)C(N(O)C(=O)Nc2ccc(Cl)cc2)N(c2ccc(Cl)cc2)C(=O)N1CC(=O)N/N=C/C=C/c1ccc([N+](=O)[O-])o1` (stereo not drawn), the growth is 3.01% (active) with NCI-H23 lung; 25.8% with NCI-H226 lung; 49% in the test on NCI-H322M lung; 36.8% with HOP-62 NSCLC; -13.1% (active) with NCI-H460 lung; -30.9% (active) in the test on HOP-92 NSCLC. For the same compound, the growth in the test with NCI-H522 lung is -88.5% (active); in the test on A549/ATCC NSCLC, 6.98% (active); in the test on 786-0 renal, -48.9% (active); in the test with COLO 205 colon, -81.3% (active).

In the case of `CCOc1ccc([C@@H]2[C@@H](Oc3ccccc3)C(=O)N2c2cc(OC)c(OC)c(OC)c2)cc1`, the growth in the test on NCI-H23 lung was 23.9%; in the test on NCI-H226 lung, 41.5%; in the test with NCI-H322M lung, 38.6%; in the test on HOP-62 NSCLC it was 27.4%; in the test on NCI-H460 lung, 7.32% (active); in the test on HOP-92 NSCLC, 63.3%. Further, the growth with NCI-H522 lung was 10.5%; in the test on A549/ATCC NSCLC it was 23.1%; with 786-0 renal it was 10.1%; with COLO 205 colon it was -47.2% (active).

In the case of `COC(=O)CNS(=O)(=O)c1ccc2c(c1)Cc1cc(S(=O)(=O)NCC(=O)OC)ccc1-2`, the growth in the test with NCI-H23 lung was 107%; in the test with NCI-H226 lung, 89.9%; in the test with NCI-H322M lung, 106%; in the test on HOP-62 NSCLC it was 97.8%; with NCI-H460 lung, 105%; with HOP-92 NSCLC it was 99.6%. Besides, the growth in the test on NCI-H522 lung is 95.7%; in the test with A549/ATCC NSCLC, 99.7%; with 786-0 renal, 105%; in the test on COLO 205 colon, 107%.

For the compound `Nc1ccc(N(O)/C=C2\C=CC=CC2=O)cc1N`, the growth in the test on NCI-H23 lung is 82.7%; with NCI-H226 lung, 103%; in the test on NCI-H322M lung, 110%; in the test with HOP-62 NSCLC, 95.7%; in the test on NCI-H460 lung, 119%; with HOP-92 NSCLC, 91.3%. In addition, the growth is 72.7% in the test with NCI-H522 lung, 94.4% with A549/ATCC NSCLC, 92.3% with 786-0 renal and 114% in the test with COLO 205 colon.

In the case of `Fc1cc(-c2nnc3sc(-c4ccc(Cl)cc4)nn23)c(Cl)cc1Cl`, the growth was 91.6% in the test with NCI-H23 lung; 93.2% with NCI-H226 lung; 82.3% with NCI-H322M lung; 116% in the test on HOP-62 NSCLC; 103% with NCI-H460 lung; 74.8% with HOP-92 NSCLC. Besides, the growth was 82.8% in the test on NCI-H522 lung, 93.8% with A549/ATCC NSCLC, 95.3% with 786-0 renal and 106% in the test with COLO 205 colon.

`O=Cc1ccc2nc(C(Cl)(Cl)Cl)ccc2c1`: the growth in the test on NCI-H23 lung is 92.4%; in the test with NCI-H226 lung, 97%; in the test with NCI-H322M lung, 91.9%; in the test on HOP-62 NSCLC, 104%; in the test on NCI-H460 lung it was 94.7%; in the test with HOP-92 NSCLC, 91.8%. The growth with NCI-H522 lung was 94.4%; in the test with A549/ATCC NSCLC, 108%; in the test with 786-0 renal, 99%; in the test on COLO 205 colon, 115%.

`CCN(CC)c1ccc2nc3c4ccccc4c(=O)cc-3n(-c3ccccc3)c2c1`: the growth was -3.45% (active) with NCI-H23 lung; 5.4% (active) with NCI-H226 lung; -23.5% (active) in the test with NCI-H322M lung; 9.84% (active) in the test on HOP-62 NSCLC; -41.5% (active) with NCI-H460 lung; -7.83% (active) with HOP-92 NSCLC. Also, the growth in the test on NCI-H522 lung is -8.95% (active); in the test with A549/ATCC NSCLC, 11.6%; in the test with 786-0 renal, 4.36% (active); in the test on COLO 205 colon, -55.1% (active).
